Molecules are shown by their SMILES. Among all 300,000 compounds or so, about 37,000 (12%) were called active. The list comes from a sample in which actives are over-represented; it also holds similar structures and randomly drawn compounds. Unmarked numbers belong to inactive results. Cut-off read from the data, not from the text of the source: active = max response mostly above about 13% (no sharp cut-off); inactive = mostly below about 14%.

This assay is described as follows: Cycloheximide Counterscreen for Small Molecule Inhibitors of Shiga Toxin. Note: read at 38.3 µM for the half of the compounds with a filed dose; 0% is about no effect. Particulars: cell reporter, cycloheximide protein synthesis inhibition counterscreen; hits give high values. A general note: The purpose of a counterscreen is to sort out artefacts and off-target activity.
Turning to `C/C(=N\NC(=O)c1ccoc1C)c1ccccc1O`, the max response was 18.7% (active).

Take `O=C(NCc1ccco1)/C(=C/c1ccco1)NC(=O)c1ccccc1`: the max response is -7.97%. The result for `Cc1ccc(C)n1-c1ccncc1` reads -5.57%. With `COc1ccc(OC)c2[nH]c(=O)c(CCNC(=O)C(=O)c3c[nH]c4ccccc34)cc12`, the max response is -1.63%.

As for `CS(=O)(=O)c1sc2nc(-c3ccccc3)cc(-c3ccccc3)c2c1N`, the max response was -3.03%.

With `Brc1ccc2nc(N3CCCC3)sc2c1`, the max response was 38.8% (active).

For `NNC(=O)c1ccc(Cl)cc1Cl`, the max response is 9.54%. The result for `Cc1ccc(C(=O)OC2CCCN(C)C2)cc1` (stereo not given) reads 6.14%.

With `CC(NC(=O)c1ccco1)c1ccc2c(c1)OCO2` (stereo not given), the max response is -2.24%. The result for `Cc1ccc2c(c1)c1ncnc(N3CCc4ccccc4C3)c1n2C` reads 42.1% (active). The result for `CCN(CC)C(=O)CSC(Nc1cccc(F)c1)=C(C#N)C#N` reads -0.453%; that for `COc1cc(CC(=O)NCc2cccs2)cc(OC)c1OC`, 0.388%. In the case of `O=C(Nc1ccc(Sc2ccc(Br)cc2)cc1)c1ccco1` it was 35.2% (active); in that of `O=C(CSc1ccccc1)Nc1cc(Cl)ccc1Oc1ccccc1`, -2.3%; in that of `Nc1nc(SCC(=O)Nc2ccc(Cl)cc2C(F)(F)F)n[nH]1`, -3.77%. As for `CCOc1ccc(OCc2ccc(C(=O)N(C)c3ccccc3)o2)cc1`, the max response is 2.57%. The result for `CCOC(=O)C1CCCN(C(=O)COc2ccc(N(C)S(=O)(=O)c3ccc(C)cc3)cc2)C1` (stereo not given) reads -3.78%; that for `C#CCOc1ccc(/C=C2/C(=O)NN(c3ccccc3)C2=O)cc1OC`, -3.05%; that for `Cc1ccc(F)cc1NC(=O)c1ccc2c(c1)OCO2`, 25.6% (active). In the case of `Cc1cc(-c2n[nH]c(=S)n2/N=C/c2ccco2)n[nH]1` it was 0.979%; in that of `CCOCCCNC(=S)Nc1ccc2nc(N3CCN(CC)CC3)cc(C)c2c1`, -1.07%. In the case of `CCCSc1nsc(N)n1` it was 22.8% (active).

Turning to `COc1cc(OC)c2c(-c3cccc(-c4cccc(N)c4)c3)cc(=O)oc2c1`, the max response was -2.04%. In the case of `CCN(CC)CCn1cnc2c1c(=O)[nH]c(=O)n2Cc1ccccc1` it was -9.18%; in that of `COc1ccc(S(=O)(=O)NC(C)c2ccccc2)cc1C(=O)N1CCCCC1` (stereo not given), 8.07%. The result for `COc1ccc(OCc2cccc(C(=O)N3CCCC3)c2)cc1` reads 59.3% (active); that for `N#Cc1cccc(CN2CCC(=O)N(CCO)CC2)c1`, -1.61%; that for `CC(CC(=O)N1CCN(c2ccccc2)CC1)S(=O)(=O)c1ccc2c(c1)NC(=O)CS2` (stereo not given), 1.2%. The result for `CC(=O)Nc1ccc(-c2csc(NC(=O)Nc3ccccc3)n2)cc1` reads 10.8%; that for `COc1ccc(OCC(=O)NNC(=O)c2ccc(-c3ccccc3)cc2)cc1`, -2.64%. Take `CCN(C(=O)c1ccc(Br)cc1)c1ccccc1`: the max response is -3.18%. In the case of `Cc1c(C)c2ccc(OCC(=O)N3CCC(C(=O)O)CC3)c(C)c2oc1=O` it was -2.07%; in that of `CCC1=Nc2cc(C(=O)NCCCN3CCOCC3)ccc2Sc2ccc(Br)cc21`, -2.78%; in that of `Cc1ccc(C(=O)Nc2nnc(-c3ccncc3)s2)o1`, 0.697%.

As to `CC1(C)O[C@@H]2C[C@@H]3[C@H]4C[C@@H](F)C5=CC(=O)C=C[C@]5(C)[C@@]4(F)[C@@H](O)C[C@]3(C)[C@]2(C(=O)CO)O1`, the max response is 7.66%.

Take `COc1ccc(S(=O)(=O)N2CCSCC2)cc1`: the max response is -2.78%.

Take `Cc1ccccc1N1CC(C(=O)Nc2ccc3c(c2)OCO3)CC1=O` (stereo not given): the max response was 15.7%.

Consider `COCC(C)n1c(C)cc(C(=O)COc2ccc(C)nc2[N+](=O)[O-])c1C` (stereo not given), for which the max response was 8.12%.

Turning to `CC(C)CCOc1ccc(C(=O)C[N+]2(C)CCOCC2)cc1`, the max response is -6.71%. In the case of `Cc1cc(OCc2ccc(C(=O)Nc3ccc(C(=O)O)cc3)o2)ccc1Cl` it was 0.897%; in that of `CCOC(=O)c1ccc(NC(=O)CSc2nnc(COc3ccccc3OC)n2C)cc1`, 4.99%. In the case of `COc1ccc(C(=O)NC2CCN(C(=S)Nc3ccccc3)CC2)cc1` it was -4.48%.

Turning to `CC(c1nnc(SCC(=O)Nc2sccc2C#N)n1-c1ccc(Cl)cc1)N(C)C` (stereo not given), the max response was -5.17%. In the case of `CCC(=O)Nc1ccc(C(=O)N2CCN(C(=O)c3ccco3)CC2)cc1` it was -1.69%; in that of `CCN(CC(=O)NCc1cccs1)C(=O)c1cccc(S(=O)(=O)Nc2ccccc2OC)c1`, -1.21%; in that of `CCC1C=C(c2ccccc2)C=CN=C1N(CC)CC` (stereo not given), -0.252%.

As for `COc1ccc(C2=NN(C(C)=O)C(c3ccccc3)C2)cc1` (stereo not given), the max response was 20.9% (active). As to `CC(C)[C@H](NC(=O)N1c2ccccc2NC(=O)[C@@H]1C(C)C)C(=O)N[C@H](C(=O)O)c1ccccc1`, the max response is 5.5%. The result for `CCN(CC)C(=O)CSc1nnc(-c2ccc(S(=O)(=O)NCc3ccccc3Cl)cc2)o1` reads -0.581%; that for `Cc1ccccc1OC/C(O)=C(\C#N)c1nc2ccccc2[nH]1`, 0.892%.

`COC(=O)c1c(C)[nH]c(C)c1-c1ccc([N+](=O)[O-])cc1`: the max response was -6.3%.

`Cc1cccc(NC(=O)c2nc(S(=O)(=O)Cc3ccccc3)ncc2Cl)c1`: the max response was 29% (active).

`COc1ccc(OC)c(CNC(=O)CCc2nc(-c3cccs3)no2)c1`: the max response was -2.6%. The result for `C[C@@H](O)[C@@H]1NC(=O)[C@H](CCCCN)NC(=O)[C@H](Cc2c[nH]c3ccccc23)NC(=O)[C@H](Cc2ccccc2)NC(=O)[C@H](Cc2ccccc2)NC(=O)[C@H](CC(N)=O)NC(=O)[C@H](CCCCN)NC(=O)[C@@H](NC(=O)[C@@H]2CCCN2)CSSC[C@@H](C(=O)N[C@@H](CCCCN)C(=O)O)NC(=O)[C@H](CO)NC(=O)[C@H](CO)NC(=O)[C@H](Cc2ccccc2)NC1=O` reads -1.5%; that for `O=C(O)CC/C(=N\NC(=O)c1ccc(F)cc1)c1ccc(Br)cc1`, 35% (active). The result for `COC(=O)CCc1ccccc1S(=O)(=O)N(CCC(=O)OC)Cc1ccccc1` reads -11%. The result for `CCN1CCN(C(=O)CN(C)S(=O)(=O)c2ccc(OC)cc2)CC1` reads 4.5%.

With `CC(=O)Nc1ccc(/C=N/NC(=O)c2cccs2)cc1`, the max response was 58.5% (active).

Regarding `CCOC(=O)[C@@H]1[C@H]2COc3cc(OC)ccc3[C@H]2N2C(=O)N(c3ccc(F)cc3)C(=O)[C@]12C`, the max response is 0.485%. In the case of `CCc1cccc(C)c1NS(=O)(=O)c1c(C)nc2sccn2c1=O` it was -1.71%.

The values above are taken from PubChem BioAssay AID2314 (National Center for Advancing Translational Sciences (NCATS), 2010).
